# Screening data as filed in PubChem.
# A selection: hits, their analogues and other compounds. The true share with any hit is near 12%.
# BAZ2B block: BAZ2B (human) inhibition | Q9UIF8 | AlphaScreen BAZ2B-H3K14Ac peptide displacement | Potency, µM (top dose mostly 114 µM), for the others: top-dose activity change, negative = inhibition, most hits filed as inhibitors | actives 4.4% (n = 360,000); further: potency means the concentration at half of the fitted maximal effect; on the % scale 0 is the no-effect control and ±100 the full control effect; nearly all actives have a fitted effect of over 60% in size
#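 Compounds, titrated to a top concentration of 110 uM, were incubated 30 min at room temperature with preformed BAZ2B/acetyl-K14 H3 peptide complex (50 nM each). Proximity signal was measured by AlphaScreen after 20 min with beads.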
# PI5P4K alpha inh: blocks human PI5P4K alpha kinase activity. P48426. PI5P4Kalpha enzyme, ADP-Glo luminescence, 60 min; active compounds read low. max response, %. actives 1.2% (n = 330,000). AID 652105; active means max response of -50% or lower; inconclusive means between -30% and -50%; inactive means -30% or higher; further: value at the top dose of about 77 µM; on the % scale 0 is the no-effect control and ±100 the full control effect
#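 Enzyme plus substrate dispensed, test compounds pinned in, then ATP (5 microM final) added. After 60 min at RT, ADP-Glo reagent 1 for 45 min and reagent 2 for 30 min preceded luminescence imaging.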
# JMJD2A Tudor: blocks the human JMJD2A Tudor domain. AlphaScreen JMJD2A-Tudor / H3K4me3 peptide binding. Potency, µM (titrated, usually from 114 µM), without a hit: top-dose activity change, negative = inhibition, actives largely listed as inhibitors. actives 4.4% (n = 390,000); further: potency means the concentration at half of the fitted maximal effect; on the % scale 0 is the no-effect control and ±100 the full control effect; nearly all actives have a fitted effect of over 50% in size
# G9a inh: G9a (human) methyltransferase inhibition; actives 8.8% (n = 350,000); Potency, µM (top dose mostly 102 µM), without a hit: at the top dose activity, negative = inhibition, hits mostly inhibitors; G9a H3K9 monomethylation, AlphaScreen, 2 h; Q96KQ7; further: potency means the concentration at half of the fitted maximal effect; on the % scale 0 is the no-effect control and ±100 the full control effect; nearly all actives have a fitted effect of over 75% in size
#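 Readings reflect AlphaScreen signal from monomethyl-H3K9 antibody detection. HMT at 20 nM; substrate b-H3K9 500 nM; cofactor SAM 20 uM; 2 h RT reaction; compounds tested as titrations in qHTS with 15 min preincubation.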
# PLK1 PBD block: blocks phosphopeptide binding to human PLK1 polo-box domain. P53350. Plk1 PBD binding of FITC phosphopeptide, fluorescence polarization. Potency, µM, for the others: max response, negative = inhibition, most hits filed as inhibitors. actives 2.8% (n = 360,000); further: potency means the concentration at half of the fitted maximal effect; series mostly up to about 57 µM; on the % scale 0 is the no-effect control and ±100 the full control effect; nearly all actives have a fitted effect of over 65% in size
# HP1b binding inh: blocks HP1-beta chromodomain binding to methylated histone tails; P83916; AlphaScreen HP1-beta / biotin-H3K9me3 peptide binding; Potency, µM (top dose mostly 114 µM), without a hit: top-dose activity change, negative = inhibition, hits mostly inhibitors; actives 0.56% (n = 390,000); AID 540317; further: potency means the concentration at half of the fitted maximal effect; nearly all actives have a fitted effect of over 70% in size
#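 Compound inhibition of the preformed complex between 50 nM HP1-beta and 50 nM biotinylated H3K9me3 peptide was read by AlphaScreen. Buffer was PBS pH 7.4 with 0.01% Tween-20. Incubations ran 30 min at room temperature, with 10 ug/mL donor/acceptor beads.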
# * hit, by the source's call; ? = inconclusive; nt = no result shown; ! = a repeat was not active; [ ] = remark or other dose. Unless noted, the call rests on the fitted dose curve; in most records, active means well fitted curve in the direction sought with a large enough effect; inconclusive means small, poorly fitted or top-dose-only effect, or another doubt; inactive means no such curve, though single readings can be large; an effect the other way counts as inactive or inconclusive.
SMILES,BAZ2B block,PI5P4K alpha inh,JMJD2A Tudor,G9a inh,PLK1 PBD block,HP1b binding inh
CCN(CC)S(=O)(=O)c1ccc(NC2c3ccccc3C(=O)N2c2ccc(C)cn2)cc1 (configuration not stated),5%,-5,-13%,40µM*,-15%,28%
COCC(=O)Nc1nnc(C2CCCCC2)s1,3%,-8,-22%,-36%[59 µM],-23%,30%
NNC(=O)c1cccn(Cc2ccc(Cl)cc2Cl)c1=O,-20%,7,-7%,14%,-13%,33%
Oc1ccc2ccccc2c1N=Nc1ccccn1,4µM*,-2,35µM*,3.2µM*,-14%,8.9µM*
O=C(O)C1CC(C(=O)O)SS1 (configuration not stated),nt,8,32µM*,nt,-19%,-6%
COc1ccccc1CNC(=O)CCCn1c(=O)c2ccccc2n(Cc2ccccc2C#N)c1=O,2%,nt,-14%,9%[59 µM],nt,26%
CCN(CC)c1ccc(/C=N/NC(=O)C(O)(c2ccccc2)c2ccccc2)o1,-8%,nt,nt,28µM*,nt,nt
O=C(O)c1cc(NC(=O)c2cccc(N3C(=O)c4ccccc4C3=O)c2)cc(C(=O)O)c1,-15%,-1,-15%,nt,-12%,12%
COC(=O)C1=C(C)N(C(C)C)C(=O)C1(NC(=O)c1ccc(C(C)(C)C)cc1)C(F)(F)F (configuration not stated),-17%,nt,-16%,-4%[59 µM],nt,22%
CCN(c1ccccc1)c1nnc(NC(=O)Nc2ccc(Br)cc2F)s1,3%,nt,-3%,-43%[59 µM],nt,66%
CCc1ccccc1NC(=O)CNCC(=O)Nc1ccccc1CC,-3%,-1,-4%,-3%,-1%,33%
C=CCNc1nc(Nc2ccc([N+](=O)[O-])cc2)nc(N2CCCC2)n1,-13%,5,?,-29%,-23%,14%
COc1ccc(NC(=O)c2c(C)oc3ccc(O)c(CN4CCCCCC4)c23)cc1,-27%,nt,?,-10%[59 µM],nt,24%
CC1(C)OC(=O)C2=C(C[C@@H](C3CCCC3)O[C@H]2c2ccc(Cl)cc2)O1,nt,12,nt,nt,-4%,nt
CCOc1ccc(NC2SC(=O)N(Cc3ccccc3)C2=O)cc1 (configuration not stated),?,nt,?,11µM*,nt,-20%
C=CCC(C)(NCc1ccccc1)c1ccco1 (configuration not stated),50µM*,-1,2µM*,13µM*,-3%,?
CCOC(=O)c1c(C)[nH]c(C2=NNC(=Nc3ccccc3)SC2)c1C,-37%,-25,?,45µM*,?,?
COc1ccc(Nc2ccc3c(c2)=NC2(CCCCC2)[N+]=3[O-])cc1,40µM*,-18,22µM*,?,-16%,?
COc1ccc(C(C)(O)c2nc(-c3cccs3)cs2)cc1 (configuration not stated),nt,3,nt,nt,-3%,nt
COCCn1c(SCC(=O)NCCc2ccccc2)nnc1-c1ccco1,-1%,nt,-8%,45µM*,-6%,36%
CC(C)(C)c1ccc2c(c1)N(CC(=O)O)C(=O)CO2,-34%,nt,-8%,-29%,3%,36%
CCOc1ccccc1C=NN=Cc1ccccc1O,nt,26,78%,nt,0%,119%
Cc1cc(C)c(C(=O)COC(=O)c2ccc([N+](=O)[O-])o2)cc1C,nt,8,-22%[11.4 µM],?,-14%,-19%
NC(=S)N/N=C/c1ccc(-n2nncc2-c2ccc(Cl)cc2)cc1,?,?,?,45µM*,?,-9%
CCCCC(CC(O)COCCC)c1n[nH]c(=S)n1-c1ccccc1 (configuration not stated),-1%,-4,16µM*,15%[0.501 µM],2%,40%
SMILES,BAZ2B block,PI5P4K alpha inh,JMJD2A Tudor,G9a inh,PLK1 PBD block,HP1b binding inh
Cc1ccccc1OCc1nnc(SC(C)C(=O)O)n1-c1ccccc1 (configuration not stated),nt,-54*,nt,nt,-7%,nt
NC(=O)Cn1nc(-c2ccccc2)nc1-c1ccccc1,nt,0,8%,nt,2%,7%
Oc1ccc(/C=N/N(c2ccccc2)c2ccccc2)c(O)c1O,25µM*,nt,nt,14µM*,nt,nt
Cc1cccc(NC2=C/C(=N/S(=O)(=O)c3cccs3)c3ccccc3C2=O)c1,2.5µM*,-23,5.6µM*,?,-3%,?
COc1ccccc1C(CNC(=O)CNC(=O)c1ccccc1Cl)N1CCCC1 (configuration not stated),13%,14,-9%,28%[12.7 µM],-10%,35%
Cn1c(=O)c2c(-c3ccccc3)n3c(c2n(C)c1=O)C(c1ccc([N+](=O)[O-])cc1)Nc1ccccc1-3 (configuration not stated),-10%,nt,-16%,-25%[59 µM],nt,7%
N[C@H](COP(=O)(O)O)C(=O)O,nt,nt,nt,34%[59 µM],nt,nt
CCOc1ccc(Cl)cc1-c1cc(C(=O)NCc2ccccc2OC)[nH]n1,nt,0,nt,nt,-17%,nt
CN1C(=S)N(c2ccccc2)C(=O)/C1=C/c1cccs1,4%,0,-21%,9%[59 µM],-15%,17%
O=c1nc2ccccc2c(NS(=O)(=O)c2ccc(Cl)cc2)n1-c1ccccc1,-1%,0,56µM*,4%[12.7 µM],?,-15%
Cc1ccc(NC(=O)CN2C(=O)CSC2=O)cc1,6%,0,-8%,8%[59 µM],-8%,30%
OC(COC(c1ccc(Cl)cc1)c1ccc(Cl)cc1)CN1CCN(c2ccccn2)CC1 (configuration not stated),50µM*,23,?,?,-6%,-5%
C/C(=N\Nc1ccc(C(=O)O)cc1)c1ccc(-n2ccnc2)cc1,-23%,-6,-29%,13µM*,-10%,32%
CC1CCN(S(=O)(=O)c2ccc(NC(=O)Cc3cccs3)cc2)CC1,?,nt,50µM*,?,-4%,1%
CCN(CC1CCCO1)C(=O)c1cc(COc2cc(C)c(Cl)c(C)c2)on1 (configuration not stated),-2%,-13,9%,2%[12.7 µM],-3%,99%
Cc1cccc(NC(=S)N2CCN(S(=O)(=O)c3cccc(F)c3)CC2)c1,-39%,11,-11%,2%,-21%,6%
COc1ccc(/C=N/OCC(=O)Nc2nc3ccccc3s2)cc1OC,-2%,-13,50µM*,7%,17µM*,-1%
CC(=O)c1cccc(OCc2cc(C(=O)N3C[C@@H](C)O[C@@H](C)C3)no2)c1,-18%,6,-10%,45µM*,?,56%
CC1=C(C(=O)OCc2ccccc2)C(c2ccc(Cl)cc2Cl)NC(=O)N1CCCC(=O)O (configuration not stated),-39%,-76*,-21%,56µM*,-20%,66%
CN(C)CC(C)(C)CNS(=O)(=O)c1ccc(Cl)cc1,nt,7,-8%,-63%,-7%,40%
